Hits are enriched below; roughly 2.4% of the tested compounds scored in any of these assays.
Rango release inh = inhibition of RanGTP-driven Rango-importin beta dissociation; O95149+P62826; Biochemical FRET Rango-importin beta, RanGTP-induced dissociation; Potency, µM (top dose mostly 46.1 µM), inactives show at the top dose activity change, negative = inhibition; actives 0.071% (n = 340,000); AID 540253; calls by dose curve; note: % of control where 0% means no effect; nearly all actives have a fitted effect of over 45% in size
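Compounds sat 5 min at room temperature with 0.1 uM Rango biosensor plus 0.25 uM importin beta, then FRET pre-read. RanGTP-RCC1 (0.6 uM Ran, 2mM GTP, 0.2 uM RCC1) added for 45 min, and the CFP/YFP post-read measured blocked complex dissociation.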
Rango complex inh = prevents formation of the Rango-importin beta complex | Rango CFP/YFP FRET sensor + importin beta, 45 min | Potency, µM (highest dose often 92.2 µM), for inactives: at the top dose inhibition of complex formation | actives 0.031% (n = 340,000) | AID 540263; calls by dose curve;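 note: 0% = DMSO wells and 100% = buffer wells lacking importin beta; nearly all actives have a fitted effect of over 15% in size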
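FRET biosensor Rango (snurportin 1 IBB between N-terminal EYFP and C-terminal Cerulean), 50 nM in PBS/1 mM DTT/0.02% Tween-20/0.1% BSA, preincubated 5 min RT with compound; 0.125 microM importin beta added, 45 min RT, CFP/YFP FRET ratio read.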
Tb PFK block = T. brucei PFK enzyme inhibition | actives 0.17% (n = 330,000) | O15648 | T. brucei PFK, ADP-Glo luminescence | AID 485367 | Potency, µM (doses to about 57.5 µM), without a hit: top-dose activity, negative = inhibition, most hits filed as inhibitors;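 note: 0% = uninhibited 1x PFK enzyme wells and -100% = no-enzyme wells; nearly all actives have a fitted effect of over 60% in size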
Target sequence (O15648 whole entry, looked up): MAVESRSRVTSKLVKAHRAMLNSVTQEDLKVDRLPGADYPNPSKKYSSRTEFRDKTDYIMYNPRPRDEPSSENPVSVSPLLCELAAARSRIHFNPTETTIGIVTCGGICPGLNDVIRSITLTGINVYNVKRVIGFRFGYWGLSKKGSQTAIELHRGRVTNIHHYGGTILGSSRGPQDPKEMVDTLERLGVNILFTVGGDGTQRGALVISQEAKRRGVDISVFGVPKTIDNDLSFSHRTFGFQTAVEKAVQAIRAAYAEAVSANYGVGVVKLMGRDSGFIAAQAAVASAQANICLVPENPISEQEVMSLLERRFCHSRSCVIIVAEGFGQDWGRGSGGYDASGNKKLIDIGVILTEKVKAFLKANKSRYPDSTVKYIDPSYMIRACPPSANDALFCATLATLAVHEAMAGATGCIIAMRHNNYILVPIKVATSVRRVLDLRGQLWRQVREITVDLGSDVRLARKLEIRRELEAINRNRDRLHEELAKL
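Luminescent ADP detection (ADP-Glo, two-step: ATP depletion then ADP-to-ATP conversion for luciferase) reported PFK activity after 45 min room-temperature reaction of 1.25 nM enzyme with 0.5 mM F6P and 0.1 mM ATP at pH 8.0.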
PGK inhibitor = inhibitors of T. brucei phosphoglycerate kinase | P07378 | PGK/GAPDH coupled, Kinase-Glo luminescence, 60 min | Potency, µM (doses to about 57.5 µM), without a hit: at the top dose activity change, negative = inhibition, actives largely listed as inhibitors | actives 0.043% (n = 380,000) | AID 602233; note: % is set by controls: 0 for no effect and ±100 for the full control effect; nearly all actives have a fitted effect of over 60% in size
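Luminescent ATP detection (Kinase-Glo Plus) follows a 60-minute room-temperature incubation, with wells lacking PGK as controls. Buffer: 100 mM TEA (pH 7.6), 5 mM MgCl2, 0.01% Tween-20. Coupling enzyme GAPDH (100 nM final) supplies unstable 1,3-BPG in-well.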
ELG1 repair inh = blocks ELG1-dependent DNA repair in HEK293T cells. HEK293T ELG1-luciferase reporter, luminescence, 16 h; DNA damage induced by 5-fluorouridine. Potency, µM (series often up to 46.1 µM), for the others: at the top dose activity change, negative = inhibition, hits mostly inhibitors. actives 2.3% (n = 330,000). AID 504467; note: % is set by controls: 0 for no effect and ±100 for the full control effect; nearly all actives have a fitted effect of over 55% in size
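In this reporter screen, reduction of luminescence relative to DMSO vehicle indicated activity. Compounds and 5-fluorouridine were added together to 2,000 cells per well, incubated for 16 hr at 37 °C, then developed with ONE-Glo.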
PKM2 act = activators of human pyruvate kinase M2; P14618; purified PKM2, Kinase-Glo ATP luminescence, activation; response scale: 0% is enzyme alone, no compound; Potency, µM (titrated, usually from 57.5 µM), for the others: at the highest dose activation, most hits filed as activators; actives 0.34% (n = 260,000); note: % is set by controls: 0 for no effect and ±100 for the full control effect; nearly all actives have a fitted effect of over 55% in size
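Kinase-Glo luminescence reports ATP generated from ADP (0.1 mM) and PEP (0.5 mM) by purified hPK-M2 after 1 h at room temperature, pH 7.2 imidazole buffer; intermediate enzyme activity allows detecting inhibitors and activators.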
* marks the source's active call; other numbers are inactive results; i = inactive; ? = inconclusive; / = no result shown. Unless noted, calls come from the whole dose curve; as a rule, active = well fitted curve in the direction sought with a large enough effect; inconclusive = small, poorly fitted or top-dose-only effect, or another doubt; inactive = no such curve, though single readings can be large; an effect the other way counts as inactive or inconclusive. Potency is the fitted concentration of half-maximal effect.

SMILES	Rango release inh	Rango complex inh	Tb PFK block	PGK inhibitor	ELG1 repair inh	PKM2 act
C[C@H](CO)N1C[C@H](C)[C@@H](CN(C)S(=O)(=O)c2ccccc2F)Oc2ncc(C#Cc3cccnc3)cc2C1=O	/	/	/	i	/	/
O=C(CN1CCN(S(=O)(=O)c2ccccc2)CC1)Nc1ccccc1C(=O)c1ccccc1	12%	?	-2%	0%	?	-16%
CCCC1(C(=O)OCC)NC(c2ccc(OC)cc2OC)C2C(=O)N(c3ccccc3)C(=O)C21 (stereo not given)	-1%	0%	0%	4%	12µM*	-12%
Cn1c(CSCc2ccc(Cl)cc2)nnc1SCC(=O)Nc1nccs1	2%	1%	3%	8%	?	9%
CCOc1ccc(-n2c(=O)c3c4c(sc3n(CC(=O)NC(C)CC)c2=O)CCCC4)cc1 (stereo not given)	/	/	/	9%	/	/
CCC(=O)N1c2ccccc2CC1C(=O)NCCc1ccc(OC)c(OC)c1 (stereo not given)	/	/	/	5%	/	/
CSc1ccc(/C=C(\NC(=O)c2ccc(C)cc2)C(=O)NN)cc1	14%	-4%	-10%	-2%	18µM*	-7%
COc1cc2c(cc1OC)C(c1ccc(-c3ccc(Cl)c(Cl)c3)o1)=NCC2	-32%	?	6%	0%	15µM*	-14%
O=C(Nc1cccc(-c2nnc(-c3ccco3)o2)c1)C(c1ccccc1)c1ccccc1	-4%	-1%	3%	-5%	13µM*	6%
Cc1cccc(NC(=O)c2nc[nH]c2C(=O)NCCCCCCNC(=O)c2[nH]cnc2C(=O)Nc2cccc(C)c2)c1	5%	-1%	0%	3%	9.2µM*	/
Cc1cc(C)n(-c2cc(N3CCN(S(=O)(=O)c4ccc5ccccc5c4)CC3)ccc2[N+](=O)[O-])n1	0%	0%	-2%	0%	12%	1%
CC(=O)N1CCN(c2ccc(NCc3ccc(-c4cccc(Cl)c4)o3)cc2)CC1	12µM*	?	-3%	-4%	-10%	/
Cc1cccc(C)c1OCC(O)CN1CCC(CN2C(=O)c3cccc4cccc(c34)C2=O)CC1 (stereo not given)	11%	-1%	0%	-3%	23µM*	-2%
COc1ccc(S(=O)(=O)NC(C)C(=O)NCc2ccccn2)cc1Cl (stereo not given)	19%	-2%	-11%	2%	6%	3%
N#Cc1ccc(C(=O)Nc2cccc(S(=O)(=O)NC3=NCCC3)c2)cc1	-10%	-3%	1%	-6%	-16%	/
COc1ccc(CNC(=O)c2ccc(CS(=O)(=O)Cc3ccccc3F)o2)cc1	6%	1%	0%	i	?	-3%
CS(=O)(=O)Nc1cccc(C2=NN(C(=O)c3ccco3)C(c3cccs3)C2)c1 (stereo not given)	-11%	1%	-1%	-1%	6.5µM*	23%
CN(C)c1ccc(N=Nc2ccccc2C(=O)OCC(=O)N(C)c2ccccc2)cc1	-19%	?	-3%	-2%	13µM*	-14%
COc1ccc(-c2nc3c(c4nnc(SC(C)C(=O)Nc5ccc(C)cc5)n24)COC(C)(C)C3)cc1 (stereo not given)	-1%	-3%	-12%	-5%	21µM*	-8%
COc1ccccc1CNn1c(-c2cccc(C)c2)nc2ccccc2c1=O	18%	1%	2%	/	?	-4%
Cc1c(C(=O)OCC(=O)c2c(N)n(CC(C)C)c(=O)n(C)c2=O)oc2ccccc12	-11%	0%	1%	i	10µM*	0%
COc1ccccc1NC(=O)CN(c1ccc([N+](=O)[O-])cc1)S(=O)(=O)c1ccccc1	-10%	-1%	-3%	8%	-17%	10µM*
O=C(NC1CC(=O)N(c2cccc(F)c2)C1)C1CCCC1 (stereo not given)	/	/	/	-6%	/	/
O=C(NC1CCCCC1)c1ccc([N+](=O)[O-])cc1	25%	4%	/	-8%	/	/
